Experimental data as given in PubChem BioAssay AID813 (Sanford-Burnham Center for Chemical Genomics, 2007).
The whole screen tested about 64,000 compounds, of which fewer than 10 were called active.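 How the source made its calls: active means activation factor of at least 2 at 20 µM, relative to controls; inactive means the rest.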 Not all results are given here.

target: Alkaline phosphatase, tissue-nonspecific isozyme (Homo sapiens) (UniProt P05186); assay: stimulation of alkaline phosphatase TNAP activity – biochemical, luminescent, intermediate phosphate acceptor level, primary screen (AID 813); settings: purified TNAP, CDP-star luminescence, 100 mM DEA, 30 min; at 20 µM; hits give high values; scale: 0 levamisole-inhibited, 1 vehicle-only enzyme
Sequence (P05186 whole entry, looked up): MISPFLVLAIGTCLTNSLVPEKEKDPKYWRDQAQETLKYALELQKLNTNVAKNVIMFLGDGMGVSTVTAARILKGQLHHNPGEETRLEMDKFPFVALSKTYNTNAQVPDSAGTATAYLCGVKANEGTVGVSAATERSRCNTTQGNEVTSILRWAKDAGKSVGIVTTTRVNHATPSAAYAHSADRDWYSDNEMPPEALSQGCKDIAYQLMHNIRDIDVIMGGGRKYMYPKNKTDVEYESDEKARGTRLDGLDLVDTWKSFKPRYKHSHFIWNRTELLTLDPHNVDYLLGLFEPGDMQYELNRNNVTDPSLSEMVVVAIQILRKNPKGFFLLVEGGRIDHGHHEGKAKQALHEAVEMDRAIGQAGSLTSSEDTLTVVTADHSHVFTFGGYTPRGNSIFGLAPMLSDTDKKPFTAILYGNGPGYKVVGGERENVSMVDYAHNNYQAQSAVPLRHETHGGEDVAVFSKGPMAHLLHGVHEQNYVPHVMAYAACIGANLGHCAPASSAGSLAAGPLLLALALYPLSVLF

Activation factor, inactive:
NC(=O)c1ccsc1NC(=O)c1ccco1 0.8
CCOC(=O)c1c(C2CC2)csc1NC(=O)CSCc1c(C)noc1C 0.9
Cc1c(-c2nn(C)c(=O)c3ccccc23)oc2ccc(F)cc2c1=O 1
CC1(C)CC(=O)C2=C(C1)NCN(CCCN1CCOCC1)C2 0.9
CCOC(=O)N1CCN(C(=O)c2ccc3nc4cc(Cl)ccc4c(=O)n3c2)CC1 0.9
CCC(=O)N1c2ccc(S(=O)(=O)CCC(=O)N3CCN(c4ccccc4)CC3)cc2CC1C (stereo not drawn) 0.9
O=C(COc1ccccc1Cl)Nn1cnnc1 0.9
O=C(NC1CCCCC1)c1ccc2c(=O)n(CC3CCCO3)c(=O)[nH]c2c1 (stereo not drawn) 1
CCCn1c(SCC(N)=O)nnc1C(C)C 0.9
Cc1cc(Nc2cccc(C)c2C)n2ncnc2n1 1
COCCN1C(=O)c2oc3c(C)cc(C)cc3c(=O)c2C1c1cccc(O)c1 (stereo not drawn) 0.8
COc1ccc(-n2c(SCC(=O)Nc3ccc4c(c3)OCO4)nnc2C(C)N2CCCCC2)cc1 (stereo not drawn) 1
O=C(O)CC(c1ccccc1)n1cnnn1 (stereo not drawn) 1
CC(=O)Nc1ccc(S(=O)(=O)N2CCSCC2)cc1 1
CCOC(=O)n1c(SCC(=O)N(CC)CC)nc2ccccc21 0.9
Cc1cc(C)cc(N(CC(=O)Nc2c(C)n(C)n(-c3ccccc3)c2=O)S(C)(=O)=O)c1 0.9
Cc1cccc(N)c1SC1CCCCC1O (stereo not drawn) 0.9
O=C(Nc1c(C(=O)N2CCCCC2)cnn1-c1ccccc1)c1ccco1 1
CCOc1ccc(N(CC(=O)OC)S(=O)(=O)c2c(C)noc2C)cc1 0.9
O=C(c1cccs1)N1CCN(Cc2ccc3c(c2)OCO3)CC1 1
Cc1ccc(S(=O)(=O)c2c(N)n(C)c3nc4ccccc4nc23)cc1 0.9
CCSc1ncnc2c(C#N)c3n(c12)CCCCC3 0.9
CN1CCN(CC(O)COCc2ccc3c(c2)OCO3)CC1 (stereo not drawn) 1
Cc1cc(=O)n2c3c(cccc13)CCC2 0.9
COc1ccc2nc(NC3=NCN(CC4CCCO4)CN3)nc(C)c2c1 (stereo not drawn) 0.9
CC(C)c1ccc(NC(=O)NC2CCCCC2)cc1 0.9
COc1ccc(C)cc1-n1nnnc1SCC(=O)c1cc(C)n(Cc2ccco2)c1C 0.8
Nc1nonc1C(=O)NCCc1ccccc1 0.9
CCOC(=O)c1cccc(NC(=O)CCn2nnc3ccccc32)c1 0.9
O=C(CCN1C(=O)c2ccccc2C1=O)Nc1ccncc1 1
CC(C)c1cc(C(=O)O)on1 1
CC(=O)NCC(=O)N(C)C(C(=O)Nc1ccc2c(c1)OCCO2)c1ccccc1 (stereo not drawn) 1
O=C(O)c1ccc(COc2c(F)c(F)cc(F)c2F)o1 0.8
Cc1ccc(C)n1-c1ccncc1 0.9
O=C1CN(C(=O)COC(=O)C2CC(=O)N(Cc3ccco3)C2)c2ccccc2N1 (stereo not drawn) 0.9
N=c1c2c3c(sc2ncn1CCCN1CCOCC1)CCCCC3 0.9
COc1cc(C2C(C(=O)c3sc(C)nc3C)=C(O)C(=O)N2CCN(C)C)cc(OC)c1OC (stereo not drawn) 0.9
CCOc1cc(/C=N/O)cc(Br)c1OC 0.9
CCN(CC)CCN1C(=O)C(=O)/C(=C(/O)c2ccc(OC)c(OC)c2)C1c1ccccn1 (stereo not drawn) 1
CCOc1ccc(C(=O)NC2CCN(S(=O)(=O)CC)CC2)cc1 0.9
O=C(CCN1C(=O)COc2ccccc21)NCCCN1CCN(c2ccc(F)cc2)CC1 0.9
COC(=O)c1ccccc1NC(=O)C1CCN(S(=O)(=O)c2cc(OC)ccc2OC)CC1 0.9
O=C(CN1CCN(c2ccc(F)cc2)CC1)Nc1cccc(C(F)(F)F)c1 0.9
COCCCn1c(CCC(=O)O)ccc1-c1ccc(F)cc1 0.9
CCC(C)(C)n1nnnc1C(c1ccccc1OC)N1CCSCC1 (stereo not drawn) 0.9
CCn1cc(C(=O)N2CCN(Cc3ccc4c(c3)OCO4)CC2)c2cc(OC)c(OC)cc2c1=O 0.9
Cc1nn(-c2ccccc2)c2sc(C(=O)N(Cc3ccco3)C(C)C(=O)NC(C)(C)C)cc12 (stereo not drawn) 0.9
O=C(COc1ccc2c3c(c(=O)oc2c1)CCC3)NC1CCCCC1 1
COc1cc(C(O)c2nc3ccccc3n2C)cc(OC)c1OC (stereo not drawn) 0.9
O=C(OCCO)c1cc(Cl)c(C(=O)OCCO)cc1Cl 0.9
Cc1cc(C)nc(N2C(=O)CC(Cc3ccccc3)C2=O)n1 (stereo not drawn) 0.9
Cc1ccc(S(=O)(=O)NCCN2CCOCC2)cc1C 1
CC1CCN(c2nc3c(c(=O)[nH]c(=O)n3C)n2CCCc2ccccc2)CC1 1
CCn1cc(C(=O)N2CCN(C3CCCCC3)CC2)c2cc(OC)c(OC)cc2c1=O 0.9
CC(C)(C)c1csc(NC2=NS(=O)(=O)c3ccccc32)n1 0.9
CC(CN1CCCCC1)OC(=O)c1ccccc1Cl (stereo not drawn) 1
Cc1ccc(O)c(NC(=O)COc2cc(C)ccc2C)c1 0.9
COc1ccc(N2C(=O)C3CCCN3C2c2cc(OC)c(OC)cc2OC)cc1 (stereo not drawn) 0.9
CCC1=[N+]([O-])C(C)(/C(C)=N\O)N(O)C1(C)C (stereo not drawn) 1
CCN(CC)S(=O)(=O)c1cccc(C(=O)NCC(=O)OCC(=O)NCc2ccccc2)c1 0.9
Cc1ccc2c(C(=O)CN3CCCC3)c(C)[nH]c2c1 0.9
CCOC(=O)c1sc(NC(=O)c2cc(S(=O)(=O)N3CCOCC3)ccc2C)nc1C 0.9
O=C(CN1CCN(C(=O)c2cccc(F)c2)CC1)Nc1ccccc1F 1.1
CCc1c(C)c2c(C)[nH]nc2oc1=O 0.8
COc1cccc(N2C(=O)CC(N3CCN(S(=O)(=O)c4ccccc4)CC3)C2=O)c1 (stereo not drawn) 1
CC(=O)Nc1cccc2c1[n+]([O-])c(C)c(C)[n+]2[O-] 1
Cc1ccc(C(=O)Nc2ccccc2C(=O)NC2CCCCC2)cc1S(=O)(=O)N1CCOCC1 0.9
Cc1oc(CC(C)C)c(CN2CCCC2)c1C(=O)O 0.9
CSc1nc(O)c(Cc2ccccc2)c(=O)[nH]1 1
N#CC1=C(N)OC2=C(C(=O)CCC2)C1C1CC=CCC1 (stereo not drawn) 0.9
C=CCn1c(SCC(=O)NC23CC4CC(CC(C4)C2)C3)nc(O)cc1=O 0.9
Cc1cccc(NC(=O)c2ccc3ccccc3n2)n1 0.9
Cc1ccccc1CSc1nnc(-c2cccnc2)n1N 0.9
CC12CN(Cc3ccccc3)CC(C)(CN(Cc3ccccc3)C1)C2=NO 1.2
Cc1cccc(C2c3c(n(C)c(=O)n(C)c3=O)N=C3c4ccccc4C(=O)C32)c1 (stereo not drawn) 0.8
CCc1cccc(C)c1NC(=O)CSc1nnc(-c2ccco2)n1N 1.1
O=C(CCCN1C(=O)CCC1=O)Nc1ccc(Cl)c(C(F)(F)F)c1 0.9
COc1ccc(C2C(C#N)=C(N)Oc3cc(N)ccc32)cc1OC (stereo not drawn) 1
Cc1cccc(OCc2nnc(SCC(=O)N3CCN(C(=O)c4ccco4)CC3)n2C)c1C 0.9
O=C(Cn1[nH]c(=O)c2ccccc2c1=O)Nc1cccc(-c2nnc3n2CCCCC3)c1 0.9
COC(=O)[C@H](Cc1ccccc1)NC(=O)Nc1ccc(S(N)(=O)=O)cc1 0.9
CCCOc1ccc(CN(CCO)CCO)cc1C(=O)OC 0.9
Cc1cc(N2CCCC2=O)cc(C)c1S(N)(=O)=O 0.9
CN(C)/C=C1/C(=O)Nc2ccccc21 0.9
CCN(CC)c1ccc2cc(C(=O)O)c(=O)oc2c1 1
CC1Cc2nc(SCC(=O)Nc3ccccc3F)n(C)c(=O)c2S1 (stereo not drawn) 1
CCOc1ccc(OCC)c(NC(=O)CSc2nnc(Cn3cnc4ccccc43)n2C)c1 0.9
O=c1cccc(-c2ccc(Br)cc2)o1 0.9
CCOc1ccc(CCNC(=O)C(CC)n2nc(C)n3c(cc4sccc43)c2=O)cc1OCC (stereo not drawn) 1
CCCCn1nc(C(=O)N2CCc3ccccc32)c2ccccc2c1=O 0.9
CCCCNC(=O)CSc1nnc(-c2ccco2)n1C 1
Nc1nnc(C2CCCC2)s1 0.9
CN1CCC2(CC1)NC(=O)NC2=O 1
CCn1cc(C(=O)NC2CCCCCC2)c(=O)c2cc(S(=O)(=O)N3CCCCC3)ccc21 0.9
COc1ccc(S(=O)(=O)N2CCCC(C(=O)N3CCN(C)CC3)C2)cc1C (stereo not drawn) 1
CSc1ccc(S(=O)(=O)NCc2ccc(Cl)cc2)cc1 0.8
CCOC(=O)Cn1c(N)c(C(=O)OC)sc1=S 0.9
Cc1ccc(S(=O)(=O)NCC(=O)N(CC(=O)NC2CCCCC2)Cc2ccco2)cc1 0.9
Cc1cc2cc(CNC(=O)c3ccc(S(=O)(=O)N4CCOCC4)cc3)ccc2[nH]1 1
CCn1c(=O)cc(O)c2ccccc21 1
CC(Nc1nc(N2CCCC2)nc2ccccc12)c1ccccc1 (stereo not drawn) 1
COC(=O)c1cc(NC2c3ccccc3C(=O)N2c2ccc(Cl)cn2)cc(C(=O)OC)c1 (stereo not drawn) 0.9
COc1ccc2occ(C(=O)c3ccc(N=C(C)N(C)C)cc3)c2c1 0.9
